Test results published in PubChem BioAssay (EPA / NIEHS).
The source made the active and inactive calls. The calls were made as follows: active = hit-call score of the fitted dose curve at least 0.9, where 1 is the maximum; inactive = score below 0.9.

Each molecule was assayed on Interleukin 2 (IL2), IL2 (gene 3558) (assay: BSK_BT_xIL2: BioMAP Diversity Plus: BT Assay for Interleukin 2 (IL2) Biomarker Activity (AID 2284245)). Conditions: primary human B cells with PBMC.
Experimental: BSK_BT is a cell-based, multiplexed-readout assay that uses B cell and peripheral blood mononuclear cells, a human vascular primary cell co-culture, with measurements taken at 24 hours after chemical dosing in a microplate: 96-well plate.BSK_BT_xIL2 is an assay component measured in the BSK_BT assay. It measures secreted IL-2 related to regulation of gene expression using LumineX xMAP technology.Data from the assay component BSK_BT_xIL2 was analyzed at the endpoint, BSK_BT_xIL2, in the positive analysis fitting direction relative to DMSO as the negative control and baseline of activity. Using a type of cytokine quantitation reporter, gain or loss-of-signal activity can be used to understand protein changes. To generalize the intended target to other relatable targets, this assay endpoint is annotated to the 'cytokine' intended target family, where the subfamily is 'interleukins'.
The levels of cell surface (or secreted, indicated by the prefix "s") biomarker endpoints were measured by ELISA. Overt cytotoxicity to cells in confluent adherent cultures (all systems other than the BT system) was assessed by measuring total protein levels using sulforhodamine B (SRB) staining in parallel cultures at the time of biomarker measurements, indicated as SRB endpoints. For proliferation assays for adherent cell types, individual cell types are cultured at sub-confluence and relative cell numbers quantified by SRB staining at time points optimized for each system (48 h: 3C and CASM3C systems; 72 h: BT and HDF3CGF systems; 96 h: SAg system). SRB was performed by staining cells with 0.1% SRB after fixation with 10% TCA and reading wells at 560 nm.Viability and proliferation of PBMC (T cells) was quantified by Alamar Blue reduction for the SAg and BT systems. For PBMC viability (referred to as PBMC Cytotoxicity within the assay endpoint names), cells were plated (75,000/well in a 96-well plate) and then chemical samples added for 1 h before addition of activators, SEB and TSST-1 (20 ng/mL final concentration each). Cells were incubated for 90 h. Then, Alamar Blue (20 uL/well) (Invitrogen, Cat DAL1100) was added for 6 h, and the plates were read with a fluorescence microplate reader at 546/580 nm (excitation/emission). For PBMC proliferation, cells were plated and activated as above but incubated for only 16 h prior to addition of Alamar Blue. Plates were read after 6 h.
For `Nc1cccc2ccccc12`, the outcome was “inactive”. In the case of `CCSC(C)CC1CC(=O)C(C(CC)=NOC/C=C/Cl)=C(O)C1` (stereo unspecified), the outcome is reported as “inactive”. With `Nc1ncc([N+](=O)[O-])s1` the outcome was “inactive”. For `C(=NC1CCCCC1)=NC1CCCCC1`, the AC50 was 10.7 µM (active). In the case of `Nc1ccc(-c2ccc(N)c(Cl)c2)cc1Cl`, the AC50 is reported as 32.4 µM (active). In the case of `O=C(OC1CCCCC1)c1ccccc1C(=O)OC1CCCCC1`, the AC50 is reported as 30.9 µM (active). For `ClC1=C(Cl)[C@]2(Cl)[C@H]3[C@H]([C@H]4C=C[C@H]3C4)[C@@]1(Cl)C2(Cl)Cl`, the outcome was “inactive”. `COP(=S)(OC)Oc1ccc(Sc2ccc(OP(=S)(OC)OC)cc2)cc1` was tested, and the outcome was “inactive”. For `OCc1ccco1`, the outcome was “inactive”. With `CCCCCCCCC(=O)NCc1ccc(O)c(OC)c1` the outcome was “inactive”. In the case of `CC1(C)Cc2cccc(O)c2O1`, the outcome is reported as “inactive”. With `CC(C)c1ccc(CO)cc1` the outcome was “inactive”. In the case of `CCOP(=S)(OCC)Oc1ccc(S(C)=O)cc1` (stereo unspecified), the outcome is reported as “inactive”. `O=Cc1cccc(Oc2ccccc2)c1` was tested, and the outcome was “inactive”. In the case of `CCOC(=O)/C=C(C)/C=C/C[C@@H](C)CCCC(C)C`, the AC50 is reported as 20 µM (active). For `COP(=S)(OC)Oc1ccc(S(=O)(=O)N(C)C)cc1`, the outcome was “inactive”. In the case of `O=C(O)CCC(F)(C(F)(F)F)C(F)(F)F`, the outcome is reported as “inactive”. `CCNc1nc(NC(C)(C)C)nc(SC)n1` was tested, and the outcome was “inactive”. `O=[N+]([O-])c1ccc2c3c(cccc13)CC2` was tested, and the outcome was “inactive”. For `BrCCBr`, the outcome was “inactive”. With `Oc1c(I)cc(I)cc1I` the outcome was “inactive”. In the case of `COP(=S)(OC)Oc1c(Cl)cc(C)cc1Cl`, the outcome is reported as “inactive”. For `COP(=S)(OC)Oc1cc(Cl)c(Cl)cc1Cl`, the outcome was “inactive”. For `CC(C)CCCCCCOC(=O)c1ccccc1C(=O)OCCCCCCC(C)C`, the outcome was “inactive”. `CC(=O)C(Cl)C(=O)N(C)C` (stereo unspecified) was tested, and the AC50 was 34.4 µM (active). `COC(=O)c1sccc1S(=O)(=O)NC(=O)Nc1nc(C)nc(OC)n1` was tested, and the outcome was “inactive”. For `ClC(Cl)=C(Cl)C(Cl)=C(Cl)Cl`, the outcome was “inactive”. For `CCOP(=S)(OCC)SCCS(=O)(=O)CC`, the AC50 was 23.9 µM (active). In the case of `CCCCC(CC)CO[N+](=O)[O-]` (stereo unspecified), the outcome is reported as “inactive”. For `COc1cc(OC)nc(NC(=O)NS(=O)(=O)c2ncccc2C(=O)N(C)C)n1`, the outcome was “inactive”. `COC[C@H](C)N(C(=O)CCl)c1c(C)csc1C` was tested, and the outcome was “inactive”. With `NC(=S)Nc1ccccc1` the outcome was “inactive”. `O=C(O)C(F)(F)C(F)(F)C(F)(F)C(F)(F)C(F)(F)C(F)(F)F` was tested, and the outcome was “inactive”. In the case of `O=S(=O)(c1ccc(Cl)cc1)c1ccc(Cl)cc1`, the outcome is reported as “inactive”. For `Oc1ccc(-c2ccccc2)cc1`, the outcome was “inactive”. In the case of `O=C(O)C(F)(F)C(F)(F)C(F)(F)C(F)(F)C(F)(F)C(F)(F)C(F)(F)C(F)(F)C(F)(F)C(F)(F)F`, the outcome is reported as “inactive”.
